# In PubChem BioAssay:
# The source made the active and inactive calls.
# Assays:
# [1] = small molecules captured by biotinylated probe aFSTL3 – biochemical, small-molecule microarray, fluorescence 635/667, stem cell growth factor project, primary screen (AID 1064); details: higher = more signal;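 further: measures binding of the biotinylated anti-FSTL3 antibody to printed compounds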
# [2] = binders from COS7 lysate, DM2A8 probe, primary screen, torsin A project, cell lysate, small-molecule microarray, fluorescence 635/667 (AID 1065); details: higher = more signal, COS7 lysate expressing mutant human TOR1A
# [3] = small molecules captured by biotinylated probe aFGF2 – biochemical, small-molecule microarray, fluorescence 635/667, stem cell growth factor project, primary screen (AID 1067); details: higher = more signal;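 further: measures binding of biotinylated aFGF2 protein to printed compounds on slides; z-score merges feature fluorescence and signal-to-noise across triplicate slides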
# [4] = small molecules captured by biotinylated probe aFGF10 – biochemical, small-molecule microarray, fluorescence 635/667, stem cell growth factor project, primary screen (AID 1071); details: higher = more signal;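 further: score merges 667 nm spot intensity and signal to noise from triplicate slides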
# [5] = target: Neurogenic locus notch homolog protein 2 (Homo sapiens) (UniProt Q04721); assay: small molecules binding Notch2 protein – biochemical, small-molecule microarray, 635 nm fluorescence, stem cell growth factors, primary screen (AID 1073); details: higher = more signal
# [6] = target: Pro-neuregulin-1, membrane-bound isoform (Homo sapiens) (UniProt Q02297); assay: small molecules binding neuregulin-1 protein – biochemical, small-molecule microarray, fluorescence 635/667, psychiatric disease protein project, primary screen (AID 1075); details: NRG1 binding, 635 nm fluorescence, higher = more signal;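 further: score combines 667 nm spot fluorescence with signal to noise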
# Chain of Pro-neuregulin-1, membrane-bound isoform (Homo sapiens) (Q02297 whole entry, looked up, the tested form may be a part, canonical isoform): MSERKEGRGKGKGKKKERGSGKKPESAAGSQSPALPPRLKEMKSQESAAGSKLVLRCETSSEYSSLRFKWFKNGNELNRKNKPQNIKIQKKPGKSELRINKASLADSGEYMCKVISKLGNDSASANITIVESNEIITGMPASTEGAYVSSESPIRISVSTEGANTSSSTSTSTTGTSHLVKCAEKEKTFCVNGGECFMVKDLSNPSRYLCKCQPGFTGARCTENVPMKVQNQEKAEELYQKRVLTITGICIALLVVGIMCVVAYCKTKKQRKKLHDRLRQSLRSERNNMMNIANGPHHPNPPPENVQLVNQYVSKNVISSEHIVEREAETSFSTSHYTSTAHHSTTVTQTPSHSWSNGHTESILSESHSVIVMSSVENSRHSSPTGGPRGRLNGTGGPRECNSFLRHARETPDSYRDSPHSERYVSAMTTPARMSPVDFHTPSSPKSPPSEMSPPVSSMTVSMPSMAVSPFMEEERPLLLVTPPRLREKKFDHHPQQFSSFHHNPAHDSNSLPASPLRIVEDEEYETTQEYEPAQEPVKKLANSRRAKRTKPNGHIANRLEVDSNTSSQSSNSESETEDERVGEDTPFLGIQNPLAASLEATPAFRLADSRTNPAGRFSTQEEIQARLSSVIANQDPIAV
# [7] = tested on: Neuregulin-1 EGF-like domain; assay: small molecules binding NRG1 EGF domain – biochemical, small-molecule microarray, 635 nm fluorescence, primary screen (AID 1081); details: higher = more signal;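 further: binding of the protein to compounds printed on small-molecule microarray slides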
# [8] = FRG1 expression reporter modulators in myotubes – cell-based, C2C12 myotubes, firefly/Renilla luciferase, luminescence, FRG1 inhibition for FSHD, primary screen (AID 1084); details: FRG1 promoter luciferase, higher = more signal, called active from +8 up or from −8 down
# [9] = small molecules captured by biotinylated probe aFST – biochemical, small-molecule microarray, fluorescence 635/667, stem cell growth factor project, primary screen (AID 1086); details: higher = more signal;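 further: score merges 667 nm fluorescence with signal-to-noise of each printed compound spot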
# [10] = binders of probe aHhip on microarray, primary screen, stem cell growth factor project, biochemical, small-molecule microarray, fluorescence 635/667 (AID 1087); details: higher = more signal;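 further: score merges spot fluorescence at 667nm with spot signal to noise ratio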
# [11] = tested on: PRMT1 (protein arginine N-methyltransferase 1); assay: small molecules binding arginine methyltransferase PRMT1 – biochemical, small-molecule microarray, 635 nm fluorescence, primary screen (AID 1088); details: higher = more signal;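 further: binding of Prmt1 protein to compounds spotted on small-molecule microarray slides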
# [12] = growth effects on S. cerevisiae YJM789 – YJM789 clinical isolate, OD600, 24 h, basal, primary screen (AID 1089); details: higher = more signal, called active from +8 up or from −8 down;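 further: growth of clinical yeast isolate S. cerevisiae YJM 789 seeded 1000 cells per well; test concentration not given here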
# [13] = S. pombe growth modifiers, basal conditions – strain 972, OD600, 24 h, no modulator, primary screen (AID 1090);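 further: basal condition with compound alone and no growth modifier present; test concentration not given here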; details: S. pombe 972 growth, higher = more signal, called active from +8 up or from −8 down
# [14] = budding yeast growth modifiers under rapamycin – strain BY4716, OD600, 96 h, primary screen (AID 1091); further: test concentration not given here; details: S. cerevisiae BY4716 + rapamycin, higher = more signal, called active from +8 up or from −8 down
# [15] = target: Torsin-1A-interacting protein 2 (Homo sapiens) (UniProt Q8NFQ8); assay: small molecules binding lysate-expressed LULL1 – cell lysate, human LULL1 lysate, 635/667 nm fluorescence, primary screen (AID 1092); details: small-molecule microarray, hLULL1 lysate binding, 635 nm fluorescence; higher = more signal;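 further: probe is lysate of COS7 cells overexpressing human LULL1; score merges per-feature 667 nm fluorescence with signal-to-noise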
# Chain of Torsin-1A-interacting protein 2 (Homo sapiens) (Q8NFQ8 whole entry, looked up): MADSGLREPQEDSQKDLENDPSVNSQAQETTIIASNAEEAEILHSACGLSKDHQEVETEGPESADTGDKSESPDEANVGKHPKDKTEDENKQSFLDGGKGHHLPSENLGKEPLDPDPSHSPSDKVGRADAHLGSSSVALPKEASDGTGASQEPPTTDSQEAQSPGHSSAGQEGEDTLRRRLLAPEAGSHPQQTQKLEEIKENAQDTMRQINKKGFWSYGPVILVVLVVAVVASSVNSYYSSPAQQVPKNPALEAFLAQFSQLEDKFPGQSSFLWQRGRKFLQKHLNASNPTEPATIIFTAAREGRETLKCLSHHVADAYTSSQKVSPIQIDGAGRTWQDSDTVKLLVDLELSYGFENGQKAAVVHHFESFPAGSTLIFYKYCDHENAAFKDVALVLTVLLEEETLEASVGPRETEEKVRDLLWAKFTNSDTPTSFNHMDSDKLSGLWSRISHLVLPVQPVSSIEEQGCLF
# [16] = optical density change of DRC41 E. coli – strain DRC41, OD650, 24 h, E. coli filamentation project, primary screen (AID 1093);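 further: MC1000 strain lacking acrAB efflux and sulA so SOS filamentation is blocked; test concentration not given here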; details: E. coli DRC41 growth, higher = more signal, called active from +8 up or from −8 down
# [17] = probe aLefty2 binding to arrayed compounds – biochemical, biotinylated probe, 635/667 nm fluorescence, primary screen (AID 1094); details: small-molecule microarray, higher = more signal;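 further: score merges spot fluorescence near 667 nm with spot signal-to-noise ratio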
# [18] = tested on: Noggin (protein binding on small-molecule microarray); assay: small molecules binding Noggin protein – biochemical, 635/667 nm fluorescence, primary screen (AID 1095); details: 635 nm fluorescence, higher = more signal;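 further: score merges 667 nm feature fluorescence with signal to noise over triplicate slides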
# [19] = target: Neurogenic locus notch homolog protein 3 (Homo sapiens) (UniProt Q9UM47); assay: small molecules binding NOTCH3 protein – biochemical, 635/667 nm fluorescence, primary screen (AID 1096); details: small-molecule microarray, 635 nm fluorescence, higher = more signal
# Chain of Neurogenic locus notch homolog protein 3 (Homo sapiens) (Q9UM47 whole entry, looked up): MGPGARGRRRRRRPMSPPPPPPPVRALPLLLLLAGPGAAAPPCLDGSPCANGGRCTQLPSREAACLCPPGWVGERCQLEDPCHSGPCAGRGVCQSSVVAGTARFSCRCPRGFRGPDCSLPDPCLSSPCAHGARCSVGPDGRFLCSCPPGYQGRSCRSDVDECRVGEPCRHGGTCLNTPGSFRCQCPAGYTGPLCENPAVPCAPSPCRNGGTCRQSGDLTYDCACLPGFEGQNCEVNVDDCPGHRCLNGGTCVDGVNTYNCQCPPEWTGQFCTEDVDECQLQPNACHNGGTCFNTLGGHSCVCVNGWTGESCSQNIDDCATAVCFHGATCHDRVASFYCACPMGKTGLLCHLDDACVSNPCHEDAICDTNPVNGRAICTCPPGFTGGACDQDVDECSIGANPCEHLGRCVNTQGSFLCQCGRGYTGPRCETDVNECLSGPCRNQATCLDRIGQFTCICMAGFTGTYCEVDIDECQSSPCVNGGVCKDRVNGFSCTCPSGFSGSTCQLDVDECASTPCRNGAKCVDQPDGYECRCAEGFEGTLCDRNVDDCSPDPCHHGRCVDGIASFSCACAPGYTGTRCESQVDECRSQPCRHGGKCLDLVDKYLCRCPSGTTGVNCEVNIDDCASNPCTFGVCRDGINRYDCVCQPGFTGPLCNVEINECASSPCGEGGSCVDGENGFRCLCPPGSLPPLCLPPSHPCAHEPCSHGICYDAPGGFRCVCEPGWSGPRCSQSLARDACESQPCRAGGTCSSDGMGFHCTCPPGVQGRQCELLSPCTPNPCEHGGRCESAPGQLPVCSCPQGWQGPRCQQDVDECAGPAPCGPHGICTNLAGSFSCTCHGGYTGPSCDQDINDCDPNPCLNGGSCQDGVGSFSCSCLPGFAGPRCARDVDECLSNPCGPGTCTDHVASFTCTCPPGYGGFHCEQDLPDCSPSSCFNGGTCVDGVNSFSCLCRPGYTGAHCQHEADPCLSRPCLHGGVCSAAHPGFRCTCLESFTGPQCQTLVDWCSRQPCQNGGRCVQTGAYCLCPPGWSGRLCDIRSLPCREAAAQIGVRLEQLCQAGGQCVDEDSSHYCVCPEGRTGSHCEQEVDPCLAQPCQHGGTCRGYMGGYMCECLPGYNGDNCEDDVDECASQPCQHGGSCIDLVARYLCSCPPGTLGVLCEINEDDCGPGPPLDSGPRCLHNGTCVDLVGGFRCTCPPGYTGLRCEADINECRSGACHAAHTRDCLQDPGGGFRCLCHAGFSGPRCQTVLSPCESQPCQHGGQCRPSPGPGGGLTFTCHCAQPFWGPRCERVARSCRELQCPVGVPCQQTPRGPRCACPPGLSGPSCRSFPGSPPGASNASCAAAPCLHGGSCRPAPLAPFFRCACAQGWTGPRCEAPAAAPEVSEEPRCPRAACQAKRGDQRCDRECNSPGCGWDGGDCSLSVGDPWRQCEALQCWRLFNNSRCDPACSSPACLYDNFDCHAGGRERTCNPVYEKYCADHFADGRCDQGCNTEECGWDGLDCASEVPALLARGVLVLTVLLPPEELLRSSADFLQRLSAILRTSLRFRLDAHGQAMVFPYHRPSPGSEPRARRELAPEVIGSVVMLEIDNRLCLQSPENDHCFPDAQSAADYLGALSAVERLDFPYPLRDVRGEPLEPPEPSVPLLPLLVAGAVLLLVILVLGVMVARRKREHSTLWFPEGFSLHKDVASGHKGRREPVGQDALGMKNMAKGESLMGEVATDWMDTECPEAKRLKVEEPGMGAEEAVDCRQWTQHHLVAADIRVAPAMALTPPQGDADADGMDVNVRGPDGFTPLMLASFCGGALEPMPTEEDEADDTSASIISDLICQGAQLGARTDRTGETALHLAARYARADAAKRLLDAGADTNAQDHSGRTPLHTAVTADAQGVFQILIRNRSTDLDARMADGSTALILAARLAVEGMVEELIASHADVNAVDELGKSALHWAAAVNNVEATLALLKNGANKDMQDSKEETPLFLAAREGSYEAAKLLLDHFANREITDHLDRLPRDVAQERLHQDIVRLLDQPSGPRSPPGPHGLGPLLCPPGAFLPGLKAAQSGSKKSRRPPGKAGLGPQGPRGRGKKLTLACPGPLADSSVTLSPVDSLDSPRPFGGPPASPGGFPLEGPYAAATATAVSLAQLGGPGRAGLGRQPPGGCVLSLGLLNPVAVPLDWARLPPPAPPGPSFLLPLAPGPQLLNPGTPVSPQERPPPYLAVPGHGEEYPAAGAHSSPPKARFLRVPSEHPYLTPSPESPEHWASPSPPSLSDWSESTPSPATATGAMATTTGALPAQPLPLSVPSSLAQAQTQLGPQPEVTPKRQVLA
# [20] = probe aEGFR binding to arrayed compounds – biochemical, biotinylated probe, 635/667 nm fluorescence, primary screen (AID 1097); details: small-molecule microarray, higher = more signal;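 further: probe is a biotinylated anti-EGFR antibody binding compounds printed on slides; score combines fluorescence near 667 nm and signal to noise of each spot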
structure (smiles),measurement,setting,value
CCCCN1CC=CC23O[C@@H]4/C=C\CCC(C)OC(=O)C4[C@H]2C(=O)N(CCO)[C@@H]3C1=O (stereo not given in full),composite z-score,[1],0.19
same,composite z-score,[2],1.97
same,composite z-score,[3],-0.117
same,composite z-score,[4],-0.206
same,composite z-score,[5],-0.722
same,composite z-score,[6],0.19
same,composite z-score,[7],1.12
same,z-score,[8],-0.093 (inactive)
same,composite z-score,[9],-0.14
same,composite z-score,[10],-0.3
same,composite z-score,[11],-0.314
same,z-score,[12],-1.64 (inactive)
same,z-score,[13],-1.02 (inactive)
same,z-score,[14],-1.2 (inactive)
same,composite z-score,[15],3.4
same,z-score,[16],2.26 (inactive)
same,composite z-score,[17],0.0469
same,composite z-score,[18],-0.19
same,composite z-score,[19],-0.342
same,composite z-score,[20],-0.157
CC(C)N1C(=O)[C@@]2(Cc3ccccc31)c1ccccc1C(=O)N(Cc1ccccc1C(F)(F)F)[C@H]2c1ccc(CO)cc1,composite z-score,[1],-0.303
same,composite z-score,[2],0.0613
same,composite z-score,[3],-0.0775
same,composite z-score,[4],0.108
same,composite z-score,[5],0.339
same,composite z-score,[6],0.39
same,composite z-score,[7],1.46
same,z-score,[8],-0.641 (inactive)
same,composite z-score,[9],0.086
same,composite z-score,[10],-0.116
same,composite z-score,[11],1.31
same,z-score,[12],-0.0493 (inactive)
same,z-score,[13],-0.706 (inactive)
same,z-score,[14],-1.81 (inactive)
same,composite z-score,[15],2.23
same,z-score,[16],-0.569 (inactive)
same,composite z-score,[17],-0.269
same,composite z-score,[18],0.841
same,composite z-score,[19],0.99
same,composite z-score,[20],0.116
O=C1O[C@H](c2ccccc2)[C@H](c2ccccc2)N2[C@H]1[C@@H](C(=O)N1CCCCCCC1)[C@]1(C(=O)Nc3ccc(C#CCCO)cc31)[C@H]2c1ccc(O)cc1,composite z-score,[1],3.79
same,composite z-score,[2],2.62
same,composite z-score,[3],0.978
same,composite z-score,[4],1.4
same,composite z-score,[5],1.79
same,composite z-score,[6],2.79
same,composite z-score,[7],1.42
same,z-score,[8],-1.1 (inactive)
same,composite z-score,[9],3.34
same,composite z-score,[10],1.7
same,composite z-score,[11],1.54
same,z-score,[12],0.6 (inactive)
same,z-score,[13],-0.36 (inactive)
same,z-score,[14],1.45 (inactive)
same,composite z-score,[15],5.04
same,z-score,[16],2.08 (inactive)
same,composite z-score,[17],1.78
same,composite z-score,[18],0.731
same,composite z-score,[19],1.02
same,composite z-score,[20],1.38
O=C1O[C@@H](c2ccccc2)[C@@H](c2ccccc2)N2[C@@H](c3ccc(OCCO)cc3)[C@]3(C(=O)Nc4ccc(C#CC5=CCCCC5)cc43)[C@@H](C(=O)Nc3nc4ccccc4s3)[C@H]12,composite z-score,[1],-0.574
same,composite z-score,[2],0.0484
same,composite z-score,[3],-0.357
same,composite z-score,[4],0.3
same,composite z-score,[5],0.91
same,composite z-score,[6],0.744
same,composite z-score,[7],0.651
same,z-score,[8],4.67 (inactive)
same,composite z-score,[9],-1.06
same,composite z-score,[10],-1.07
same,composite z-score,[11],1.56
same,z-score,[12],2.22 (inactive)
same,z-score,[13],1.59 (inactive)
same,z-score,[14],1.57 (inactive)
same,composite z-score,[15],1.86
same,z-score,[16],-0.124 (inactive)
same,composite z-score,[17],-0.673
same,composite z-score,[18],1.11
same,composite z-score,[19],1.02
same,composite z-score,[20],-0.0613
COC(=O)[C@@]1(Cc2ccc(F)cc2)[C@@H]2C(=CC(=O)[C@H]2CC(=O)C(=O)N2CCCC2)CN1C(=O)c1ccccc1,composite z-score,[1],1
same,composite z-score,[2],1.61
same,composite z-score,[3],0.575
same,composite z-score,[4],0.866
same,composite z-score,[5],1.58
same,composite z-score,[6],1.81
same,composite z-score,[7],1.33
same,z-score,[8],1.48 (inactive)
same,composite z-score,[9],2.02
same,composite z-score,[10],0.655
same,composite z-score,[11],1.55
same,z-score,[12],-0.403 (inactive)
same,z-score,[13],0.0239 (inactive)
same,z-score,[14],0.413 (inactive)
same,composite z-score,[15],3.6
same,z-score,[16],-0.074 (inactive)
same,composite z-score,[17],1.34
same,composite z-score,[18],1.32
same,composite z-score,[19],1.13
same,composite z-score,[20],1.08
O=C1C2C=CC(C(O)C3CC=CCC3)N(Nc3ccc([N+](=O)[O-])cc3)C2C(=O)N1c1ccccc1 (stereo not given),composite z-score,[1],1.47
same,composite z-score,[2],1.28
same,composite z-score,[3],0.428
same,composite z-score,[4],1.14
same,composite z-score,[5],1.54
same,composite z-score,[6],1.61
same,composite z-score,[7],1.26
same,z-score,[8],-1.06 (inactive)
same,composite z-score,[9],2.28
same,composite z-score,[10],0.0729
same,composite z-score,[11],1.41
same,z-score,[12],-1.09 (inactive)
same,z-score,[13],0.531 (inactive)
same,z-score,[14],2.22 (inactive)
same,composite z-score,[15],3.22
same,z-score,[16],0.0043 (inactive)
same,composite z-score,[17],0.486
same,composite z-score,[18],0.7
same,composite z-score,[19],1.06
same,composite z-score,[20],0.298
O=C1O[C@H](c2ccccc2)[C@H](c2ccccc2)N2[C@H]1[C@@H](C(=O)N1CCN(c3ncccn3)CC1)[C@]1(C(=O)Nc3ccc(C#CC4(O)CCCCCC4)cc31)[C@H]2c1ccc(O)cc1,composite z-score,[1],0.406
same,composite z-score,[2],2.01
same,composite z-score,[3],-0.0125
same,composite z-score,[4],1.04
same,composite z-score,[5],0.607
same,composite z-score,[6],1.54
same,composite z-score,[7],1.28
same,z-score,[8],0.0132 (inactive)
same,composite z-score,[9],0.0718
same,composite z-score,[10],-0.0645
same,composite z-score,[11],1.55
same,z-score,[12],0.736 (inactive)
same,z-score,[13],-0.391 (inactive)
same,z-score,[14],1.21 (inactive)
same,composite z-score,[15],2.57
same,z-score,[16],2.61 (inactive)
same,composite z-score,[17],-0.209
same,composite z-score,[18],1.2
same,composite z-score,[19],1.11
same,composite z-score,[20],-0.0225
CC[C@H]1C2=C3C(CC[C@H]4C(OCc5ccc(F)cc5C(F)(F)F)OC[C@](C)([C@@H]34)N(C(=O)OC(C)(C)C)C2)C(COC(C)=O)C1COC(C)=O (stereo not given in full),composite z-score,[1],-0.187
same,composite z-score,[2],-0.25
same,composite z-score,[3],0.0311
same,composite z-score,[4],0.54
same,composite z-score,[5],1.54
same,composite z-score,[6],1
same,composite z-score,[7],1.2
same,z-score,[8],1.48 (inactive)
same,composite z-score,[9],1.43
same,composite z-score,[10],0.104
same,composite z-score,[11],0.454
same,z-score,[12],-0.284 (inactive)
same,z-score,[13],0.387 (inactive)
same,z-score,[14],1.46 (inactive)
same,composite z-score,[15],2.89
same,z-score,[16],-1.31 (inactive)
same,composite z-score,[17],0.0909
same,composite z-score,[18],0.539
same,composite z-score,[19],1.13
same,composite z-score,[20],0.0507
CC1CC/C=C\[C@H]2OC34C=CCN(C(C)C)C(=O)[C@H]3N(C(C)CO)C(=O)[C@@H]4C2C(=O)O1 (stereo not given in full),composite z-score,[1],-0.213
same,composite z-score,[2],0.104
same,composite z-score,[3],-0.129
same,composite z-score,[4],-0.19
same,composite z-score,[5],-0.0047
same,composite z-score,[6],-0.43
same,composite z-score,[7],0.238
same,z-score,[8],-0.658 (inactive)
same,composite z-score,[9],-0.088
same,composite z-score,[10],-0.137
same,composite z-score,[11],0.216
same,z-score,[12],0.0052 (inactive)
same,z-score,[13],0.285 (inactive)
same,z-score,[14],-0.448 (inactive)
same,composite z-score,[15],0.476
same,z-score,[16],1.62 (inactive)
same,composite z-score,[17],-0.172
same,composite z-score,[18],0.202
same,composite z-score,[19],0.41
same,composite z-score,[20],-0.158
